Compounds with a hit are over-represented: about 7.4% of the library has one in this group of screens.
p53 reactivation: mutant p53 re-activation in reporter cells. H1299 p53-A138V BP100-luciferase reporter, luminescence, 24 h. hit rate 0.063% among 320,000. Potency, µM (titrated, usually from 92.2 µM), inactives show at the highest dose activity change, positive = activation, usual class: activators; note: % of control where 0% means no effect; nearly all actives have a fitted effect of over 45% in size
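H1299 (p53-null), stable ts p53-A138V + BP100-Luc; 1000 cells/well, Opti-MEM/10% FBS; cpd 4 pt, 1:5; 24 h, 37 deg C, 5% CO2; detection reagent 10 min RT; luminescence.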
SMN2 splice enh: enhancers of SMN2 splice variant expression. Potency, µM (titrated, usually from 46.1 µM), inactives show at the highest dose activity change, positive = activation, most hits filed as activators. hit rate 2.8% among 210,000. HEK293 SMN2-luciferase splicing reporter, luminescence, 30-36 h; note: % of control where 0% means no effect; nearly all actives have a fitted effect of over 55% in size
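qHTS luciferase splicing reporter: luminescence rises when SMN2 exon 7 is included in transfected HEK293 cells. Compound exposure lasted 30-36 h at 37C, with 4.5 mM final sodium butyrate as control, followed by a ONE-Glo read.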
ELG1 genotoxic: induces genotoxicity in HEK293T cells with luciferase-tagged ELG1. Potency, µM (titrated, usually from 46 µM), for inactives: at the top dose activity change, positive = activation, actives largely listed as activators. hit rate 1.3% among 330,000. HEK293T ELG1-luciferase reporter, luminescence, 16 h; note: % of control where 0% means no effect; nearly all actives have a fitted effect of over 60% in size
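Step 1: seed 2,000 HEK293T ELG1-luciferase cells per well. Step 2: add compound or DMSO, incubate 16 hr at 37 °C. Step 3: ONE-Glo, 30 min at room temperature, read luminescence.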
NPC1 promoter act: activators of NPC1 promoter; Huh7 NPC1 promoter luciferase reporter, 24 h; Potency, µM (titrated, usually from 9.22 µM), for inactives: top-dose activation, actives largely listed as activators; hit rate 2.4% among 320,000; note: % of control where 0% means no effect; nearly all actives have a fitted effect of over 60% in size
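Readout is luciferase luminescence, reflecting NPC1 promoter activation in stably transfected Huh7 cells after 24 h compound exposure at 37 °C in reduced-serum medium with 10% FBS.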
Rab9 promoter act: activates the Rab9 promoter. Huh7 Rab9 promoter-luciferase reporter, luminescence, 24 h. Potency, µM (titrated, usually from 9.22 µM), without a hit: at the top dose activation, negative = inhibition, most hits filed as activators. hit rate 2.8% among 320,000; note: % of control where 0% means no effect; nearly all actives have a fitted effect of over 60% in size
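Luciferase signal after 10 min detection reagent at ambient indicates Rab9 promoter upregulation; stably transfected Huh7 cells were treated 24 h with compound in DMSO at 37 °C, 5% CO2.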
FLuc counter: inhibits or activates purified firefly luciferase, miR-21 counter-screen | Potency, µM (highest dose often 57.5 µM), inactives show at the top dose activity change, negative = inhibition, most hits filed as inhibitors | hit rate 6.9% among 360,000 | P08659 | purified FLuc, Km substrates, luminescence inhibition;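 note: plate controls were vehicle for no effect and reference inhibitor for full effect; nearly all actives have a fitted effect of over 55% in size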
Target sequence (P08659 whole entry, looked up): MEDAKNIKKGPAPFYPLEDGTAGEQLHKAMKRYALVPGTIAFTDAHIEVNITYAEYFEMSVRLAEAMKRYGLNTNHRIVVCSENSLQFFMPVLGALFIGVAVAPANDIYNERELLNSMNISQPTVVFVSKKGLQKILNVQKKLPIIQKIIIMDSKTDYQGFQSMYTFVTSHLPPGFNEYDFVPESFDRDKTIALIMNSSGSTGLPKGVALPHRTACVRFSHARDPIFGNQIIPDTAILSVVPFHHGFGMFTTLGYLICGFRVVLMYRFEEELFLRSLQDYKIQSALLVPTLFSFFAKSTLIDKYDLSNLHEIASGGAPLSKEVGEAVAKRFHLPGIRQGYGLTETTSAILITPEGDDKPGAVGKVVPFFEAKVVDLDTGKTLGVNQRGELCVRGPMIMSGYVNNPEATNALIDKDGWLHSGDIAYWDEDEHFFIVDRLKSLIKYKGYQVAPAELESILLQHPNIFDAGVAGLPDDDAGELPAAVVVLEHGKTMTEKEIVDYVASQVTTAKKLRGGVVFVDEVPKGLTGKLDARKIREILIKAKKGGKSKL
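Purified P. pyralis luciferase, 10 nM final, with Km-level 10 uM D-luciferin and 10 uM ATP in 50 mM Tris acetate pH 7.5, 10 mM Mg acetate, 0.01% Tween-20, 0.05% BSA; 6-point qHTS titration about 60 µM downward; luminescence read.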
An asterisk follows results filed as active; ? = inconclusive; . = not tested or not shown; [ ] = remark or other dose. Calls come from the whole dose curve; as a rule, active = well fitted curve in the direction sought with a large enough effect; inconclusive = small, poorly fitted or top-dose-only effect, or another doubt; inactive = no such curve, though single readings can be large; an effect the other way counts as inactive or inconclusive. Potency is the fitted concentration of half-maximal effect.

SMILES	p53 reactivation	SMN2 splice enh	ELG1 genotoxic	NPC1 promoter act	Rab9 promoter act	FLuc counter
CC[n+]1c(/C=C/c2ccc(OC)c(OC)c2)ccc2ccccc21	2%	.	10µM*	15%	5%	3.4µM*
CCc1ccc(NC(=O)C2CCN(S(=O)(=O)c3c(C)noc3/C=C/c3cccs3)CC2)cc1	.	-3%	.	.	.	-3%
O=S(=O)(c1cccc(-c2cn3cccnc3n2)c1)N1CCCCCC1	1%	-15%	-19%	0%	8%	2%
CCCCn1c(N)c(N(CC(C)C)C(=O)c2cc(-c3ccncc3)nc3ccccc23)c(=O)[nH]c1=O	-2%	.	3%	-3%	-1%	2%
COc1ccc(/C=C2\CCc3ccccc3C2=O)cc1Cn1cccn1	?	-12%	?	1%	2%	5.4µM*
COC(=O)c1sccc1NC(=O)Nc1cccc(C(C)=O)c1	-1%	.	1%	2%	1%	7.6µM*
O=C(/C=C/c1ccc2c(c1)OCCCO2)c1ccc2ccccc2c1O	?	-34%	?	3.2µM*	?	2.7µM*
Fc1ccc(/C=C/c2nnc(-c3cccs3)o2)cc1	?	13µM*	10µM*	2.2µM*	1.1µM*	2.7µM*
COC(=O)CC[C@@H](C)[C@@H]1CC[C@@H]2[C@@H]3CC[C@H]4C[C@@H](O)CC[C@@]4(C)[C@@H]3CC[C@]21C	.	4%[9.22 µM]	.	.	.	.
Cc1cccc(NC(=S)NNC(=O)c2csc3c2CCC(C)C3)c1 (centres undefined)	21%	19%	25%	16%	?	12µM*
Nc1ccc(C#Cc2ccccc2)cc1	-2%	24%	?	22%	30%	15µM*
O=C(Nc1ccc(N2CCCCC2)cc1)C(Cl)c1ccccc1 (centres undefined)	3%	16%	10µM*	?	0%	3µM*
Cc1ccc(C(=O)Cn2nnc(-c3ccccc3)n2)cc1	5%	.	-1%	2%	20%	19µM*
O=C(COc1ccccc1)Nc1ccc(-c2nnc(-c3ccco3)o2)cc1	-2%	13µM*	10%	?	1.1µM*	1%
COc1cccc(NC(=O)NC2(C(=O)N3CCN(C)CC3)CCCCC2)c1	32%	.	1%	2%	-1%	2%
Cc1nn(-c2ccccc2)c(C)c1Cc1ccc(O)cc1	13%	.	3%	?	?	24µM*
Cc1ccc(-n2ncc(C(=O)NCCCN3CCN(c4cccc(Cl)c4)CC3)c2-n2cccc2)cc1	.	.	.	.	.	-3%
O=C(CSc1nc(=O)n(CCN2CCOCC2)c2c1CCC2)Nc1ccc(Cl)c(Cl)c1	.	.	.	.	.	-13%
Clc1nnc(N/N=C/c2ccccc2)c2ccccc12	?	18µM*	7.1µM*	21%	?	2.7µM*
C[C@@H](C(=O)NCc1nc2ccccc2[nH]1)[C@@H]1C[C@@]1(C)[C@@H](NC(=O)OCc1ccccc1)c1ccccc1	.	-23%	.	.	.	.
Nc1cc(-c2ccc(Br)cc2)[nH]n1	3%	-2%	-2%	18%	16%	?
CCCOc1ccc(C(=O)Nc2ccc(NC(=O)c3cccc(Cl)c3)cc2)cc1	.	8%	.	.	.	0%
CCOC(=O)c1ccc(NC(=O)CCCc2nc(-c3cc(OC)c(OC)c(OC)c3)no2)cc1	.	-4%	.	.	.	-6%
Cc1ccc(NC(=O)O/N=C/c2ccc(F)cc2)cc1	.	.	?	?	?	15µM*
COc1ccccc1-c1ccc(NC2CCCCC2)nn1	?	10µM*	?	?	?	7.6µM*
Cc1ccc(Cn2c(C(=O)Nc3cccc(Cl)c3)cc3sccc32)cc1	.	-22%	.	.	.	0%
COC(=O)/C=C1/SC(=NC(=O)c2ccc(F)cc2)NC1=O	-2%	.	-3%	10%	19%	-18%
NC(N)=N/N=C/c1cc([N+](=O)[O-])ccc1O	14%	-5%	2%	0%	-1%	-2%
COc1ccc(/C=N/OC(=O)Nc2ccccc2)cc1[N+](=O)[O-]	?	20%	12%	6%	23%	15µM*
c1ccc2nc3c(nc2c1)[nH]c1ccccc13	?	11µM*	9.2µM*	3.2µM*	0.89µM*	3.8µM*

Assay outcomes: PubChem, National Center for Advancing Translational Sciences (NCATS)
